{
  "source": "PubChem BioAssay AID1788",
  "about": "(Vanderbilt High Throughput Screening Facility, 2009)",
  "tested_on": "Purinergic P2X (rabbit)",
  "test": "PubChem AID 1788",
  "conditions": "MDS Pharma lead profiling panel, radioligand binding, at 10 µM, hits give high values",
  "note": "Values without a mark were called inactive. How the calls were made is not given here.",
  "data": [
    {"smiles": "CCOC(=O)N1CCC(NCCNC(=O)c2ccccc2C)CC1", "values": [
      {"measurement": "inhibition", "result": 2, "unit": "%"}
    ]}
  ]
}
